# Results as given in the supplement of paper PMC4022240.
# ± gives the standard deviation.
# T1: HaloTag-ATRX ADD domain (163-292)
# T1 chain: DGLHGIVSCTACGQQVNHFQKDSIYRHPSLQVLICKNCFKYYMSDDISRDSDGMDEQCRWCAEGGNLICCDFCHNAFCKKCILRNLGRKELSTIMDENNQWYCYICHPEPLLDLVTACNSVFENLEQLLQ
# B1: Unmod H2A variant G A G A P V Y L A A V L E (peptide)
# chain: GAGAPVYLAAVLE
# B2: Unmod H2A variant G A G A P V Y M A A V L E (peptide)
# chain: GAGAPVYMAAVLE
# B3: Unmod H2A variant L A A V L E Y L T A E I L (peptide)
# chain: LAAVLEYLTAEIL
# B4: Unmod H2A variant M A A V L E Y L T A E I L (peptide)
# chain: MAAVLEYLTAEIL
# B5: Unmod H2A variant Y L T A E I L E L A G N A (peptide)
# chain: YLTAEILELAGNA
# B6: Unmod H2A variant I L E L A G N A A R D N K (peptide)
# chain: ILELAGNAARDNK
# B7: Unmod H2A variant I L E L A G N A S R D N K (peptide)
# chain: ILELAGNASRDNK
# B8: Unmod H2A variant G N A A R D N K K T R I I (peptide)
# chain: GNAARDNKKTRII
# B9: Unmod H2A variant G N A S R D N K K T R I I (peptide)
# chain: GNASRDNKKTRII
# B10: Unmod H2A variant D N K K T R I I P R H L Q (peptide)
# chain: DNKKTRIIPRHLQ
# Target: T1, HaloTag-ATRX ADD domain (163-292)
# Assay: peptide microarray binding signal (635 nm), min-max normalized on array (fraction of array maximum); higher = stronger binding
# Details: peptide region: Unmod H2A variant; binder concentration: 50 nM
# Outline: (§1)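 For each library, binding signal was taken as the triplicate-spot mean intensity and then min-max scaled. Spots of histone 13-mer peptide–cellulose conjugates on nitrocellulose, printed in triplicate with a Cy3 tracer, were probed for 1 h at 4°C with either biotin-labelled HaloTag reader fusions (10 nM to 1 μM) and streptavidin-Alexa Fluor 647 or rabbit histone antibodies (1:10,000 to 1:2,000) and anti-rabbit Alexa 647. Readout at 635 nm came from an Axon GenePix 4000B.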
row,Binder,peptide microarray binding signal
1,B1,0.0133 ± 0.00042
2,B2,0.0137 ± 0.00082
3,B3,0.0089 ± 0.00038
4,B4,0.0107 ± 0.00027
5,B5,0.0171 ± 0.0047
6,B6,0.048 ± 0.0046
7,B7,0.0191 ± 0.0013
8,B8,0.0155 ± 0.0014
9,B9,0.0142 ± 0.00075
10,B10,0.0223 ± 0.0044

# Same assay, conditions: peptide region: Unmod H2A variant; binder concentration: 500 nM
row,Binder,peptide microarray binding signal
1,B1,0.00505 ± 0.0014
2,B2,0.0173 ± 0.0023
3,B3,0.00462 ± 0.00017
4,B4,0.00667 ± 0.00052
5,B5,0.00443 ± 0.0022
6,B6,0.0752 ± 0.011
7,B7,0.04029 ± 0.00036
8,B8,0.0214 ± 0.0004
9,B9,0.00895 ± 0.0037
10,B10,0.0112 ± 0.0059

# Target: HaloTag-ING2 PHD (mouse Ing2 200-280)
# Assay: as above
# Details: peptide region: Unmod H2A variant; binder concentration: 10 nM
# Outline: as §1
row,Binder,peptide microarray binding signal
1,B1,0.0031 ± 0.00049
2,B2,0.0083 ± 0.0011
3,B3,0.00215 ± 4.5e-05
4,B4,0.00173 ± 2.1e-05
5,B5,0.00203 ± 0.00013
6,B6,0.0242 ± 0.0025
7,B7,0.00734 ± 0.00031
8,B8,0.003223 ± 1.8e-05
9,B9,0.0031 ± 0.00011
10,B10,0.00245 ± 9.1e-05

# Same assay, conditions: peptide region: Unmod H2A variant; binder concentration: 100 nM
row,Binder,peptide microarray binding signal
1,B1,0.0137 ± 0.00099
2,B2,0.0205 ± 0.0014
3,B3,0.00184 ± 0.00015
4,B4,0.000992 ± 2.8e-05
5,B5,0.00149 ± 4.1e-05
6,B6,0.0721 ± 0.0091
7,B7,0.0487 ± 0.0018
8,B8,0.0051 ± 0.00053
9,B9,0.00673 ± 0.00046
10,B10,0.0078 ± 0.0012

# Target: anti-H3K4me3 antibody ab8580
# Assay: as above
# Details: peptide region: Unmod H2A variant; binder concentration: 1:2,000 dilution
# Outline: as §1
row,Binder,peptide microarray binding signal
1,B1,0.000189 ± 8.9e-06
2,B2,0.00425 ± 0.00061
3,B3,0.00238 ± 0.0001
4,B4,0.00829 ± 0.0044
5,B5,0.000717 ± 0.00017
6,B6,0.0104 ± 0.0051
7,B7,0.0164 ± 0.0026
8,B8,0.00162 ± 0.0002
9,B9,0.000396 ± 2.5e-05
10,B10,0.000472 ± 9.6e-05

# Same assay, conditions: peptide region: Unmod H2A variant; binder concentration: 1:10,000 dilution
row,Binder,peptide microarray binding signal
1,B1,0.0016 ± 2.7e-05
2,B2,0.0016 ± 0.00012
3,B3,0.000913 ± 1.6e-05
4,B4,0.00217 ± 3.9e-05
5,B5,0.00126
6,B6,0.015 ± 0.0031
7,B7,0.00354 ± 0.00017
8,B8,0.000799 ± 8.3e-06
9,B9,0.0012 ± 4.3e-05
10,B10,0.00183 ± 0.00033

# Target: anti-H3K9me3 antibody ab8898
# Assay: as above
# Details: peptide region: Unmod H2A variant; binder concentration: 1:2,000 dilution
# Outline: as §1
row,Binder,peptide microarray binding signal
1,B1,0.000423 ± 1.1e-05
2,B2,0.000846 ± 4.3e-05
3,B3,0.0003775 ± 3.7e-06
4,B4,0.000529 ± 1.3e-05
5,B5,0.000664 ± 3.6e-05
6,B6,0.00921 ± 0.0019
7,B7,0.00523 ± 0.00098
8,B8,0.000362 ± 6.3e-06
9,B9,0.000272 ± 4.9e-06
10,B10,0.000317 ± 2.5e-05

# Same assay, conditions: peptide region: Unmod H2A variant; binder concentration: 1:10,000 dilution
row,Binder,peptide microarray binding signal
1,B1,0.00104 ± 2.8e-05
2,B2,0.00144 ± 3.7e-05
3,B3,0.00075 ± 7.9e-06
4,B4,0.00075 ± 1.6e-05
5,B5,0.00196 ± 0.00018
6,B6,0.0132 ± 0.0022
7,B7,0.00536 ± 0.0001
8,B8,0.000577 ± 6.2e-06
9,B9,0.00075 ± 7.9e-06
10,B10,0.000923 ± 7.7e-05
